From PubChem BioAssay (NCATS)
Records with an inconclusive call do not appear. The source made the active and inactive calls. Unless noted, calls follow the shape of the dose curve; as a rule, active = well fitted curve in either direction with a large enough effect (not every such curve was filed as active); inconclusive = small, poorly fitted or top-dose-only effect, or another doubt; inactive = flat fitted curve, though single readings scatter.

Experiments:
[1] = molecular target: Lysosomal acid glucosylceramidase (Homo sapiens) (UniProt P04062); experiment: Glucocerebrosidase-p2 (AID 348; in the data active = potency below about 10 µM; also: potency is read from the fitted curve at half-maximal effect); settings: purified GBA, blue fluorogenic substrate, 40 min
Sequence of Lysosomal acid glucosylceramidase (Homo sapiens) (P04062 whole entry, looked up): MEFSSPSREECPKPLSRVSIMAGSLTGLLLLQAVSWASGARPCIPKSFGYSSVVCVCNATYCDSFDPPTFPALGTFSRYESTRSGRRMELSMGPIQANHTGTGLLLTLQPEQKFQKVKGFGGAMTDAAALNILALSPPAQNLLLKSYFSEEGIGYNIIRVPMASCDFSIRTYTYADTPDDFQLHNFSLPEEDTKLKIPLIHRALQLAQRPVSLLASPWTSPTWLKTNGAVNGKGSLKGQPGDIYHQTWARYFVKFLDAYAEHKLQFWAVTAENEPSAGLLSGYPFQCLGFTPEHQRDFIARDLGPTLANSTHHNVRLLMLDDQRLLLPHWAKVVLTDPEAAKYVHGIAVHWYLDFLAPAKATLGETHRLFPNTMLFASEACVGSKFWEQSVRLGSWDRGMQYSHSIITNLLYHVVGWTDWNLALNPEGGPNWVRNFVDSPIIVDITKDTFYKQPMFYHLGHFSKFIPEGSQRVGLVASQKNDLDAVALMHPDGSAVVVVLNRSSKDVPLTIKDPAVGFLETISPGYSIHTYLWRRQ
In short: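 Normal human glucocerebrosidase (0.2 nM) with blue fluorogenic substrate (80 uM final) in citrate/phosphate pH 5.9 with 10mM sodium taurocholate, 0.01% tween-20; 40 min RT, NaOH/glycine stop; fluorescence Ex 365/Em 440; AC50 from a titration from 0.6 nM upwards.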

[2] = AP1 Signaling Pathway (AID 357); settings: ME-180 AP-1-bla reporter, EGF-induced, beta-lactamase ratio, 5 h; at 7.69 µM (top of the series) unless noted;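 also: ME-180 reporter cells stimulated with EGF at its EC50 level; % is scaled to controls: 0 for no effect and ±100 for the full control effect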
In short: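 Beta-lactamase reporter under AP-1 response element, ME-180 background. Stimulus: EC50 EGF. Compound exposure 5 h, 37 °C. Detection: CCF4, 2.5 h RT, 460/530 nm. Values: AC50 from titration.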

[3] = molecular target: Cytochrome P450 1A2 (Homo sapiens) (UniProt P05177); experiment: p450-cyp1a2 (AID 410; calls by dose curve; also: potency is read from the fitted curve at half-maximal effect); settings: recombinant CYP1A2, luciferin-ME demethylation, luminescence; series mostly up to 57 µM
Sequence of Cytochrome P450 1A2 (Homo sapiens) (P05177 whole entry, looked up): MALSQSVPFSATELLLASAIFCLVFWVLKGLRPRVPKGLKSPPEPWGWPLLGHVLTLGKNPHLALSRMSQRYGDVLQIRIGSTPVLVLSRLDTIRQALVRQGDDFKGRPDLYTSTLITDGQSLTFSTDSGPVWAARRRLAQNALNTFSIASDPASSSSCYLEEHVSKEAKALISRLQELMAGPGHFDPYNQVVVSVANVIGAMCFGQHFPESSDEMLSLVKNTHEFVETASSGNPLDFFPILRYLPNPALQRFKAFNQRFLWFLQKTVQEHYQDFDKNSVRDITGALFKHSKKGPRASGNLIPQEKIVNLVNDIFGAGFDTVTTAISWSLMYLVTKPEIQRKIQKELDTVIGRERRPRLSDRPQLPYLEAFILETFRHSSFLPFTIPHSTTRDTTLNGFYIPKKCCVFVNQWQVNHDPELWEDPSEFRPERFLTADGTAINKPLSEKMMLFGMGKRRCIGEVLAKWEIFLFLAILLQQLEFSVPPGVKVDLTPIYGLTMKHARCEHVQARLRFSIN
In short: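 O-Demethylation of luciferin 6' methyl ether by human CYP1A2 is monitored as luciferase luminescence. Substrate sits at Km (100uM); enzyme is 20nM. Values are scaled to 57 uM furafylline as maximal inhibition.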

[4] = NFAT Signaling Pathway (AID 444); settings: Jurkat NFAT-bla M1, carbachol, beta-lactamase ratio, 5 h; at 7.69 µM (top of the series) unless noted;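 also: carbachol stimulus at about its EC50 of 1 µM final; % is scaled to controls: 0 for no effect and ±100 for the full control effect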
In short: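 Read-out: CCF4 FRET ratio (460 nm/530 nm) after 1 h RT dye loading, used for %activity and AC50 from titration series. Cells: Jurkat NFAT-β-lactamase/M1 line, treated with compound plus 1 uM carbachol for 5 h, 37 °C.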

[5] = Stat Signaling Pathway (AID 446); settings: ME-180 (cervical carcinoma) SIE beta-lactamase reporter, IL-6 stimulated, 5 h; at 7.69 µM (top of the series) unless noted;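 also: ME-180 cervical cancer cells given 40 pM IL-6 alongside compound; SIE-controlled beta-lactamase reporter measured as 460/530 nm FRET emission ratio; % is scaled to controls: 0 for no effect and ±100 for the full control effect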
In short: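 Overnight-plated ME-180 cells bearing a STAT Inducible Element beta-lactamase reporter; 5 h co-exposure to compound and 40 pM IL-6; values normalized to 300 pM IL-6 and 125 nM JAK inhibitor controls.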

[6] = molecular target: Glucocorticoid receptor (Homo sapiens) (UniProt P04150); experiment: GR-GFP Redistribution (AID 450;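 active = compounds whose dose series gives a full or clear partial fitted curve of increased nuclear translocation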; also: potency is read from the fitted curve at half-maximal effect); settings: U2OS GR-GFP nuclear translocation, laser cytometry, 2 h
Sequence of Glucocorticoid receptor (Homo sapiens) (P04150 whole entry, looked up, the tested form may be a part): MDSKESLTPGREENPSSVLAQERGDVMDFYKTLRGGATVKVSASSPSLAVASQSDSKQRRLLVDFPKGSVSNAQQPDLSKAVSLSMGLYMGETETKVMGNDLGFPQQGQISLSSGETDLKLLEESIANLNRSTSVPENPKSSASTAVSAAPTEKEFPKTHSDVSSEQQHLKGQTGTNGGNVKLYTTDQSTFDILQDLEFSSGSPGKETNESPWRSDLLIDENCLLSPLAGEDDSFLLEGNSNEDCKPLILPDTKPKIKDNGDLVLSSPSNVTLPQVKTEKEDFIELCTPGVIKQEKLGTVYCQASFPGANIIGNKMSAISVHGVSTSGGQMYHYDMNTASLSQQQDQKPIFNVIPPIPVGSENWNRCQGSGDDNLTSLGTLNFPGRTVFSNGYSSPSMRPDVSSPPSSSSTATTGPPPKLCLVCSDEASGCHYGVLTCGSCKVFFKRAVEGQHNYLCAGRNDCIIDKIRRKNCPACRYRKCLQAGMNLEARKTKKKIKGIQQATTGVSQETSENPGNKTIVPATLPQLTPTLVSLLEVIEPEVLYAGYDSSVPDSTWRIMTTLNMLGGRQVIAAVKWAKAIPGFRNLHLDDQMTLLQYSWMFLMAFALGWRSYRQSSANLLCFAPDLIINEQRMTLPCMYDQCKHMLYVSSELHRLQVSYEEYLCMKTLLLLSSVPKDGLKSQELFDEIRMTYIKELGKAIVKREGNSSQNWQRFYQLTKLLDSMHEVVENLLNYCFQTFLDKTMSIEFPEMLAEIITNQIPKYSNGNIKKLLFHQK

[7] = molecular target: Glucocorticoid receptor (Homo sapiens) (UniProt P04150); experiment: GR-EFC Redistribution (AID 451; calls by dose curve; also: potency is read from the fitted curve at half-maximal effect); settings: CHO-K1 GR-EFC translocation, beta-gal luminescence, 2 h
In short: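 Translocation of GR-ED fusion to nuclear EA restores b-gal, read by luminescence after 1 h room-temperature detection. Engineered CHO-K1 biosensor cells, 1,000/well, exposed 2 h at 37 C to titrations up to 46 uM final.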

[8] = molecular target: Mitogen-activated protein kinase 10 (Mus musculus) (UniProt Q61831); experiment: JNK3 AlphaScreen Assay (AID 530); settings: JNK3 lysate, c-Jun phosphorylation; series mostly up to 57.1 µM;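 also: kinase came from lysate of stimulated human HepG2 cells; signal reports phosphorylation of biotinylated GST-cJun 1-79 at Ser73 with 10 µM ATP; % is scaled to controls: 0 for no effect and ±100 for the full control effect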
In short: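 qHTS titrations with 15 min compound pre-incubation before adding ATP (10 uM final). Read-out: AlphaScreen of Ser73-phosphorylated biotin-GST-cJun using HepG2 lysate JNK3 activated by IL-1β and TNFα.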

[9] = molecular target: 3',5'-cyclic-AMP phosphodiesterase 4B (Homo sapiens) (UniProt Q07343); experiment: qHTS Assay for Inhibitors of PDE-IV (AID 607; active = well fitted activation curve with a large enough effect in the main read-out, with a control signal flat, not every such curve was filed as active; also: % of control where 0% means no effect); settings: HEK293 ACTOne CNG channel cells, membrane potential fluorescence; series mostly up to 22.9 µM
Sequence of 3',5'-cyclic-AMP phosphodiesterase 4B (Homo sapiens) (Q07343 whole entry, looked up): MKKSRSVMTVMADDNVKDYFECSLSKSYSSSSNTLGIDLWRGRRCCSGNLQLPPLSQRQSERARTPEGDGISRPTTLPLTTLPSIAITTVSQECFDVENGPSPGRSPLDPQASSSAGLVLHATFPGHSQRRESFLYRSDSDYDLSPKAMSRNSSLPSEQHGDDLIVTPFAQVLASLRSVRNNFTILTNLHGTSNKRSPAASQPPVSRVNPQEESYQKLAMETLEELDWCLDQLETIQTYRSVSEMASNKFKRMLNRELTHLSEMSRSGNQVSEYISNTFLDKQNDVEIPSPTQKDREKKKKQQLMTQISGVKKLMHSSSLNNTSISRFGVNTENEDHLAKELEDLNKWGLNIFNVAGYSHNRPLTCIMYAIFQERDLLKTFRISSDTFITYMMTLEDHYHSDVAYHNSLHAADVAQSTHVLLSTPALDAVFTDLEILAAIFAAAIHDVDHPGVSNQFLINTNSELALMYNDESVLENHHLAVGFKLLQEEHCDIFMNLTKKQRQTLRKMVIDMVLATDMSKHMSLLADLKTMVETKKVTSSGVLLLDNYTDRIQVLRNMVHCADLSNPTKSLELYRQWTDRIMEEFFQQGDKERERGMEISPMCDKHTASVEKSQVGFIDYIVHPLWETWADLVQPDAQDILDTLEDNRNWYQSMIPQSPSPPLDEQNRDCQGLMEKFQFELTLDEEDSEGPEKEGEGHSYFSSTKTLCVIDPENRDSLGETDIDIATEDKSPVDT
In short: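 Live HEK293 cells with a modified cyclic nucleotide-gated (CNG) channel report intracellular cAMP via membrane-potential dye fluorescence (ex 535/em 590 nm). Endogenous PDE-IV was targeted. Compounds were tested at up to 22.9 uM final; RO 20-1724 100 uM served as control.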

[10] = molecular target: Cytochrome P450 3A4 (Homo sapiens) (UniProt P08684); experiment: qHTS Assay for Activators of Cytochrome P450 3A4 (AID 885; active = well fitted curve in the direction sought with a large enough effect; an effect the other way counts as inactive or inconclusive; also: nearly all actives have a fitted effect of over 65% in size); settings: recombinant CYP3A4, Luciferin-PPXE luminescence, 60 min; series mostly up to 57.1 µM
Sequence of Cytochrome P450 3A4 (Homo sapiens) (P08684 whole entry, looked up): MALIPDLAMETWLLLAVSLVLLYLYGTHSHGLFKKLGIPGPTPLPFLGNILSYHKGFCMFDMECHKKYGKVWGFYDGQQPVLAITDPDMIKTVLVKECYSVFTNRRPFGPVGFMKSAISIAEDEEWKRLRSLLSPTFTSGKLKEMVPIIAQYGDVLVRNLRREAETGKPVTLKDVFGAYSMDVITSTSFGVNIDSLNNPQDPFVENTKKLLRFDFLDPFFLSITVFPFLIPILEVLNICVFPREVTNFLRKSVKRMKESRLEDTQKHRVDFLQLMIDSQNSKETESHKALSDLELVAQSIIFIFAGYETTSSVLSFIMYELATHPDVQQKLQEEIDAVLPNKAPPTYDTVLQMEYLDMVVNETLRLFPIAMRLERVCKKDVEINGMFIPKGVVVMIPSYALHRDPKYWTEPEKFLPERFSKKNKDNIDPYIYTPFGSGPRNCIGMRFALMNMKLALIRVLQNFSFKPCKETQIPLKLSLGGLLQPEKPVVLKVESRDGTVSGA
In short: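 Using 20nM recombinant human CYP3A4 in potassium phosphate (200mM), substrate Luciferin-PPXE at 25uM, luminescent luciferin detection followed a 60-min RT NADPH reaction; data scaled to 57 uM ketoconazole.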

[11] = qHTS Assay for Lipid Storage Modulators (AID 1519; calls by dose curve); settings: Drosophila S3 cells, BODIPY lipid droplet/cell ratio, laser cytometry, cells loaded with oleic acid; for activity change, negative = inhibition: at 57.5 µM (top of the series)
In short: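 Cells seeded at 5,000 per well were treated with compounds over a concentration series and loaded with oleic acid (400 uM, as added). Lipid droplet fluorescence (488 nm excitation, 500-530 nm channel) was read by laser-scanning cytometry and normalized to 20 uM Triacsin C.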

[12] = molecular target: Dual specificity protein kinase CLK4 (Homo sapiens) (UniProt Q9HAZ1); experiment: qHTS Assay for Inhibitors of CDC-like Kinase 4 (ADP-FP Assay) (AID 1795; active = well fitted curve in the direction sought with a large enough effect; an effect the other way counts as inactive or inconclusive;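 also: recombinant human CLK4 phosphorylating RS repeat peptide at 1 µM ATP; % is scaled to controls: 0 for no effect and ±100 for the full control effect; nearly all actives have a fitted effect of over 60% in size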); settings: Transcreener ADP fluorescence polarization; series mostly up to 50 µM
Sequence of Dual specificity protein kinase CLK4 (Homo sapiens) (Q9HAZ1 whole entry, looked up): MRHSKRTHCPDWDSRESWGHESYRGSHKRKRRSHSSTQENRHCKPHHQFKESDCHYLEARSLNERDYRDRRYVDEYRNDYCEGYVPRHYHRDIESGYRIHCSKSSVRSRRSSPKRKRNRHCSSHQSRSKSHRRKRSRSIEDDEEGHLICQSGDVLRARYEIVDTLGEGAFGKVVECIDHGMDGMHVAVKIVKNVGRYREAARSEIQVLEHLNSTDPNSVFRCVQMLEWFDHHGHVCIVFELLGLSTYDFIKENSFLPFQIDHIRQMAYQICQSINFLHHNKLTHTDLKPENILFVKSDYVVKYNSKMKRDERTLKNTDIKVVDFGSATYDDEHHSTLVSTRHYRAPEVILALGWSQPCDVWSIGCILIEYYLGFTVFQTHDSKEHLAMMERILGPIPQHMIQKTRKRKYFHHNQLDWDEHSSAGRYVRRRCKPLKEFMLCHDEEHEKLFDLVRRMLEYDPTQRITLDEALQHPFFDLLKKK
In short: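 Recombinant Clk4 (6.25 nM) phosphorylated 100 uM RS repeat peptide with 1 uM ATP in 25 mM Tris pH 7.5, 10 mM MgCl2, 0.5 mM EGTA, 2.5 mM DTT, 0.01% Triton X-100 for 1 h. ADP was detected by Transcreener ADP2 competitive fluorescence polarization after 30 min at room temperature.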

[13] = molecular target: Ubiquitin carboxyl-terminal hydrolase 1 (Homo sapiens) (UniProt O94782); experiment: Inhibitors of USP1/UAF1: Pilot qHTS (AID 504865; active = well fitted curve in the direction sought with a large enough effect; an effect the other way counts as inactive or inconclusive; also: nearly all actives have a fitted effect of over 35% in size; also: potency is read from the fitted curve at half-maximal effect); settings: purified USP1/UAF1, Ub-rhodamine cleavage fluorescence; series mostly up to 54.9 µM
Sequence of Ubiquitin carboxyl-terminal hydrolase 1 (Homo sapiens) (O94782 whole entry, looked up): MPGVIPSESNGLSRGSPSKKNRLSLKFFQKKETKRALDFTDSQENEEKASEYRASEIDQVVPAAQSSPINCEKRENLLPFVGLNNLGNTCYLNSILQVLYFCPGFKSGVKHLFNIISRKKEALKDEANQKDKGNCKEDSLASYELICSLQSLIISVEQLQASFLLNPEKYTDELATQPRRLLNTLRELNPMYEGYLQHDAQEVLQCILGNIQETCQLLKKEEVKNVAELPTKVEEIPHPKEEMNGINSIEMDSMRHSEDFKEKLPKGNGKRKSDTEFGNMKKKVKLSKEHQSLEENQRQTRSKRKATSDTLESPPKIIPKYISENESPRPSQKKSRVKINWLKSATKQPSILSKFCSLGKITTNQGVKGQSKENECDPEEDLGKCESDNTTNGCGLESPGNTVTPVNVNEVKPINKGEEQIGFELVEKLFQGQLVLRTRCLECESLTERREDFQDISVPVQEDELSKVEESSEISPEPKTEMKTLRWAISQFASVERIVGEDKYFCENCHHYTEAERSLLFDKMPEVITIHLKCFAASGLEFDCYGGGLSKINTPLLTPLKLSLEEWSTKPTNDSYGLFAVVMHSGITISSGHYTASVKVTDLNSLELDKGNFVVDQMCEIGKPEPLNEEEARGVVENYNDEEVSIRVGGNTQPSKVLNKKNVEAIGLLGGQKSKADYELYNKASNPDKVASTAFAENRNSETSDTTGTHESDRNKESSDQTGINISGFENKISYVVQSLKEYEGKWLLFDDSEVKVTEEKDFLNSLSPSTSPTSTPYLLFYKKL
In short: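 USP1/UAF1 complex at 1 nM preincubated 15 min at room temperature with compound, then Ub-Rho substrate added at 150 nM final. Fluorescence (480/540 nm) read kinetically in 50 mM HEPES pH 7.8, 0.5 mM EDTA, 1 mM TCEP, 0.1 mg/ml BSA, 0.01% Tween-20.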

[14] = Primary qHTS for small molecule stabilizers of the endoplasmic reticulum resident proteome: Secreted ER Calcium Modulated Protein (SERCaMP) assay (AID 1508630; active = well fitted curve in the direction sought with a large enough effect; an effect the other way counts as inactive or inconclusive; also: % is scaled to controls: 0 for no effect and ±100 for the full control effect); settings: SH-SY5Y GLuc-SERCaMP (Gaussia luciferase released on ER calcium loss) secretion, thapsigargin, luminescence; series mostly up to 38.4 µM
In short: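 The SH-SY5Y reporter protocol was run at 3 concentrations up to 38.3 uM (primary) or 11 concentrations (follow-up): 16 h compound, 100 nM thapsigargin for 4 h, then extracellular luciferase luminescence.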

[15] = Confirmation and Secondary Assay for Modulators of Hemoglobin Beta Chain Splicing at IVS2 654 locus (AID 910; active = well fitted curve in the direction sought with a large enough effect; an effect the other way counts as inactive or inconclusive;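 also: HeLa cells stably carrying EGFP split by mutant beta-globin IVS2-654 intron; % of control where 0% means no effect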); settings: HeLa EGFP-654 splicing reporter, GFP fluorescence, 48 h; series mostly up to 38.3 µM
In short: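 Readout: per-well total peak green fluorescence (488 nm ex, 500–520 nm em) from objects 5–250 µm, reflecting correct splicing of an EGFP-654 reporter. Compounds were applied for 2 days at 37 °C to overnight-plated HeLa EGFP-654 cells; controls were DMSO and 500 nM IVS2-654 PNA.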

[16] = Confirmation and Secondary Assay for Modulators of Hemoglobin Beta Chain Splicing at IVS2 705 locus (AID 930; active = well fitted curve in the direction sought with a large enough effect; an effect the other way counts as inactive or inconclusive;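 also: HeLa cells stably expressing the EGFP-705 splicing reporter; GFP fluorescence per well restored by corrected splicing of the IVS2-705 intron in EGFP; % of control where 0% means no effect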); settings: HeLa EGFP-705 splicing reporter, GFP fluorescence, 48 h; series mostly up to 38.3 µM
In short: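 HeLa cells stably carrying EGFP interrupted by mutant beta-globin intron 2 (IVS2-705) treated 2 days at 37C with compound; 500 nM antisense PNA as control. Correct splicing read as total peak GFP intensity per well by laser-scanning cytometry.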

[17] = measured here: cell count channel max response
[18] = measured here: lipid channel max response

For `COc1ccc(Oc2ncc3ncc(=O)n(C)c3n2)cc1`, the Potency [1] was > 11.4 µM (inactive), the activity change, negative = inhibition [2] was -12.2% (inactive) and the Potency [3] was 3.98 µM (active). The activity change, negative = inhibition [4] was -6.92% (inactive), the activity, negative = inhibition [5] was -7.6% (inactive) and the Potency [6] was > 9.22 µM (inactive). The Potency [7] was > 46 µM (inactive), the outcome [8] was “inactive” and the Potency [9] was “inactive”. For the same molecule, the Potency [10] was “inactive”, the activity change, negative = inhibition [11] was 5.63% (inactive) and the max response [11, 17] was 9.26%. The max response [11, 18] was 14.1%, the Potency [12] was “inactive” and the Potency [13] was “inactive”. The Potency [14] was “inactive”.
In the case of `CN(C)Cc1ccccc1-c1nc(N(C)C)c2ccccc2n1`, the Potency [1] is reported as > 11.4 µM (inactive), the activity change, negative = inhibition [2] is reported as 19.8% (inactive) and the Potency [3] is reported as 1.26 µM (active). For the same molecule, the activity change, negative = inhibition [4] was 13.2% (inactive), the activity, negative = inhibition [5] was 28.7% (inactive) and the Potency [6] was > 46 µM (inactive). For the same molecule, the Potency [7] was > 46 µM (inactive), the outcome [8] was “inactive” and the activity change, negative = inhibition [11] was -2.91% (inactive). The max response [11, 17] was 9.81%, the max response [11, 18] was 6.7% and the Potency [12] was “inactive”. The Potency [13] was “inactive” and the Potency [14] was “inactive”.
With `CN(C)c1ccc(-c2nc(NCCN3CCOCC3)c3ccccc3n2)cc1` the activity change, negative = inhibition [2] was 1.67% (inactive), the Potency [3] was 7.94 µM (active) and the activity change, negative = inhibition [4] was -21.3% (inactive). The Potency [7] was > 46 µM (inactive), the outcome [8] was “inactive” and the Potency [9] was “inactive”. For the same molecule, the Potency [10] was “inactive”, the activity change, negative = inhibition [11] was 3.01% (inactive) and the max response [11, 17] was 9.82%. For the same molecule, the max response [11, 18] was 10.9%, the Potency [12] was “inactive” and the Potency [13] was “inactive”. For the same molecule, the Potency [14] was “inactive”.
For `CN(C)Cc1ccccc1-c1cncnc1Nc1ccncc1`, the Potency [1] was > 11.4 µM (inactive), the activity change, negative = inhibition [2] was -25.5% (inactive) and the activity change, negative = inhibition [4] was 10.2% (inactive). For the same molecule, the activity, negative = inhibition [5] was 5.07% (inactive), the Potency [6] was > 46 µM (inactive) and the Potency [7] was > 46 µM (inactive). For the same molecule, the outcome [8] was “inactive”, the Potency [9] was “inactive” and the activity change, negative = inhibition [11] was 4.9% (inactive). For the same molecule, the max response [11, 17] was 13.6%, the max response [11, 18] was 17.6% and the Potency [12] was “inactive”. For the same molecule, the Potency [13] was “inactive” and the Potency [14] was “inactive”.
With `CN(C)c1ncc2ncc(=O)n(C[C@H]3CCCO3)c2n1` the activity change, negative = inhibition [2] was -16.4% (inactive), the activity change, negative = inhibition [4] was -6.33% (inactive) and the activity, negative = inhibition [5] was -10.5% (inactive). For the same molecule, the Potency [6] was > 9.22 µM (inactive), the Potency [7] was > 46 µM (inactive) and the outcome [8] was “inactive”. The Potency [9] was “inactive”, the activity change, negative = inhibition [11] was 5.33% (inactive) and the max response [11, 17] was -7.9%. For the same molecule, the max response [11, 18] was -4.59%, the Potency [12] was “inactive” and the Potency [13] was “inactive”. The Potency [14] was “inactive”.
With `CNc1ccnc(-c2ccccc2CN(C)C)n1` the Potency [1] was > 11.4 µM (inactive), the activity change, negative = inhibition [2] was -3.79% (inactive) and the Potency [3] was 12.6 µM (active). The activity change, negative = inhibition [4] was -12.6% (inactive), the activity, negative = inhibition [5] was -6.7% (inactive) and the Potency [6] was > 46 µM (inactive). The Potency [7] was > 46 µM (inactive), the outcome [8] was “inactive” and the Potency [9] was “inactive”. For the same molecule, the outcome [15] was “inactive”, the outcome [16] was “inactive” and the activity change, negative = inhibition [11] was 2.03% (inactive). The max response [11, 17] was -5.53%, the max response [11, 18] was 2.14% and the Potency [13] was “inactive”. The Potency [14] was “inactive”.
In the case of `Cc1ccccc1-c1nc(NCc2cccs2)c2ccccc2n1`, the activity change, negative = inhibition [4] is reported as -9.98% (inactive), the activity, negative = inhibition [5] is reported as -16.7% (inactive) and the Potency [6] is reported as > 46 µM (inactive). The Potency [7] was > 46 µM (inactive), the outcome [8] was “inactive” and the activity change, negative = inhibition [11] was 5.52% (inactive). The max response [11, 17] was -1.85%, the max response [11, 18] was 1.44% and the Potency [12] was “inactive”. The Potency [13] was 14.1 µM (active) and the Potency [14] was “inactive”.
